This is a sample that favours compounds with a hit; in the whole collection about 1% have one here.
WRN inhibitor – qHTS for Inhibitors of WRN Helicase; WRN helicase unwinding, fluorescent forked duplex, kinetic; AID 651768, 2012; Potency, µM (titrated, usually from 114 µM), for the others: at the top dose activity change, negative = inhibition, hits mostly inhibitors; Bifunctional 3'-5' exonuclease/ATP-dependent helicase WRN (Homo sapiens), Q14191; actives 0.46% (n = 360,000); further: nearly all actives have a fitted effect of over 55% in size
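Kinetic red-fluorescence monitoring (525/598 nm) tracks WRN helicase activity after 100 nM fluorophore-quencher forked duplex and 2 mM ATP are added to 20 nM enzyme pretreated 15 min at room temperature with compound.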
APE1 inh – qHTS Assay for Inhibitors of the Human Apurinic/apyrimidinic Endonuclease 1 (APE1). recombinant APE1, TAMRA/BHQ-2 abasic DNA cleavage fluorescence. Potency, µM (doses to about 65.8 µM), inactives show at the top dose activity change, negative = inhibition, usual class: inhibitors. actives 0.35% (n = 350,000);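 further: plate controls were vehicle for no effect and reference inhibitor for full effect; nearly all actives have a fitted effect of over 55% in size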
Target sequence (P27695 whole entry, looked up): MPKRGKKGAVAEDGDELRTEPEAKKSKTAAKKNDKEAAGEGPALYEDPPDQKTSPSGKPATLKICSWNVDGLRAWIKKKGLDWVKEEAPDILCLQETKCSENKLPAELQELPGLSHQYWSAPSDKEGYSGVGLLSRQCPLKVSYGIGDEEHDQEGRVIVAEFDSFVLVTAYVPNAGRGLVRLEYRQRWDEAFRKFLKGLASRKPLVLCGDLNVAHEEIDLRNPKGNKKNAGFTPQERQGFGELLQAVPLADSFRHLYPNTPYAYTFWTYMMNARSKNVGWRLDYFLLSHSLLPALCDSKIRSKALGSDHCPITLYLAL
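Measures dequenching upon AP-site incision of a 5'-TAMRA/3'-BHQ-2 THF-containing duplex, 50 nM; human APE1 0.75 nM after 15 min room-temperature exposure to compound; kinetic three-point read at one-minute spacing.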
BLM helicase inh – qHTS Assay for Inhibitors of Bloom's syndrome helicase (BLM); Potency, µM (doses to about 56.1 µM), for the others: at the top dose activity change, negative = inhibition, actives largely listed as inhibitors; AID 2528, 2010; RecQ-like DNA helicase BLM (Homo sapiens), P54132; recombinant BLM DNA unwinding, fluorescence dequenching; actives 0.2% (n = 350,000);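 further: plate controls were vehicle for no effect and no enzyme for full effect; nearly all actives have a fitted effect of over 35% in size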
RECQ1 inh – qHTS Assay for Inhibitors of RecQ-Like Dna Helicase 1 (RECQ1) | actives 0.54% (n = 240,000) | Potency, µM (titrated, usually from 57.3 µM), for the others: at the highest dose activity, negative = inhibition, most hits filed as inhibitors | AID 2549, 2010 | RECQ1 DNA unwinding, red fluorescence kinetic read;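 further: plate controls were vehicle for no effect and no enzyme for full effect; nearly all actives have a fitted effect of over 30% in size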
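RECQ1T1 50 nM; forked duplex (20 bp + 30-nt ss tails) 200 nM, ATP 2 mM final; pH 8.0, 2 mM MgCl2, 2.5 ug/ml poly(dI-dC); 15 min compound preincubation; discontinuous kinetic read over 2 h at RT.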
L3MBTL1 inh – qHTS Assay for the Inhibitors of L3MBTL1; Lethal(3)malignant brain tumor-like protein 1 (Homo sapiens), Q9Y468; AlphaScreen L3MBTL1–H3K9me1 peptide binding; Potency, µM (doses to about 57.1 µM), for inactives: at the highest dose activity, negative = inhibition, usual class: inhibitors; actives 0.66% (n = 230,000); further: nearly all actives have a fitted effect of over 60% in size
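First, the protein-peptide complex forms for 30 min at room temperature (L3MBTL1 50 nM, biotinylated H3K9me1 peptide 75 nM). Next, compounds are pin-transferred and incubated 30 min. Finally, AlphaScreen beads are added and read after 30 min.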
FEN1 inh – qHTS Assay for the Inhibitors of Human Flap endonuclease 1 (FEN1); P39748; Recombinant FEN1 flap cleavage, fluorescence, 15 min; Potency, µM (top dose mostly 114 µM), inactives show top-dose activity change, negative = inhibition, actives largely listed as inhibitors; actives 0.35% (n = 390,000); further: nearly all actives have a fitted effect of over 65% in size
Target sequence (P39748 whole entry, looked up): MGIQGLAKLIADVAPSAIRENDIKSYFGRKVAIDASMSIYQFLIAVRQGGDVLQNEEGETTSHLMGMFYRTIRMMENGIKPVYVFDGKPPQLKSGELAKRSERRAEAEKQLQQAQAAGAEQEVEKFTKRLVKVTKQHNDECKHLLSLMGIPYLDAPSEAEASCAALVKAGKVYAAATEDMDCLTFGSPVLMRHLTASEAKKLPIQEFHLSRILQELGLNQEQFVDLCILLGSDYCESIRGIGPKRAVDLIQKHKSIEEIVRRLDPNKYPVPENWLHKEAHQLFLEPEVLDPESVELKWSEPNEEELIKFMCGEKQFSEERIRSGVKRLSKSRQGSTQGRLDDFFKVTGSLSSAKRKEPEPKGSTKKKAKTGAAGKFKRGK
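Compounds are tested as a concentration series against 10 nM FEN1; after a 15 min room-temperature preincubation, 50 nM substrate starts cleavage, with plate reads at 0 and 15 min. Normalized responses are fitted by a Hill equation.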
An asterisk follows results filed as active; [ ] = remark or other dose. The call rests on the fitted dose curve; in most records, active means well fitted curve in the direction sought with a large enough effect; inconclusive means small, poorly fitted or top-dose-only effect, or another doubt; inactive means no such curve, though single readings can be large; an effect the other way counts as inactive or inconclusive. Unless noted, on the % scale 0 is the no-effect control and ±100 the full control effect; potency means the concentration at half of the fitted maximal effect.

Screening CCNN returned APE1 inh -6.5%, BLM helicase inh -0.1% and RECQ1 inh -3.7%.
Screening CNc1ccc(C(=O)CC(O)CCC(C)C2OC(=O)CC(O)CC(=O)CC(O)CC(O)CC(O)CC(O)CC3(O)CC(O)C(C(=O)OC)C(CC(O[C@@H]4O[C@H](C)[C@@H](O)[C@H](N)[C@@H]4O)/C=C/C=C/C=C/C=C/C=C/C=C/C=C/C2C)O3)cc1 (stereo not given in full) returned APE1 inh 3.5%.
`COc1ccc(C=C2C(=O)NC(=S)NC2=O)cc1` gave WRN inhibitor 50.1µM* and FEN1 inh -4.1%.
For N#CC(C#N)=Cc1ccc(O)c(O)c1 the results were WRN inhibitor -4.3%, APE1 inh inconclusive, BLM helicase inh -9.4%, RECQ1 inh 12.5%, L3MBTL1 inh 22.4µM* and FEN1 inh 4.3%.
Screening CC(C)(O)[C@@H]1[C@H]2OC(=O)[C@@H]1[C@]1(O)C[C@H]3O[C@]34C(=O)O[C@H]2[C@]14C returned APE1 inh 0.7%.
`CN1C(=O)C(=Cc2ccc(-c3cccc(Cl)c3)o2)C(=O)N(C)C1=O` gave APE1 inh -8.4%, BLM helicase inh -4.3%, RECQ1 inh -0.8% and L3MBTL1 inh -7.8%.
NC(=O)O was read as APE1 inh -4.2%, BLM helicase inh -2.1% and RECQ1 inh -4.8%.
`Cc1ccc(OP(=O)(Oc2ccc(C)cc2)Oc2ccc(C)cc2)cc1` gave APE1 inh -7.2% and RECQ1 inh -1.2%.
`CC1(C)CC(=O)C2=C(C1)OC(N)=C([N+](=O)[O-])C2c1ccc(C#N)s1` (stereo not given) gave WRN inhibitor -10.4%, APE1 inh inconclusive, BLM helicase inh -2.5%, RECQ1 inh 28.2µM*, L3MBTL1 inh -9.4% and FEN1 inh -5.0%.
CCC12CCN(CCc3ccc([N+](=O)[O-])cc3)CC1Oc1c(O)cccc12 (stereo not given) was read as APE1 inh -1.5%.
For COP(=O)(OC)O/C(=C\Cl)c1cc(Cl)c(Cl)cc1Cl the results were APE1 inh 2.5% and RECQ1 inh 3.8%.
For CCn1c(N)c(C(=O)NC)sc1=S the results were WRN inhibitor 56.2µM*, APE1 inh 1.2%, BLM helicase inh 0.0%, RECQ1 inh -5.3% and FEN1 inh 7.5%.
OC[C@@H](O)[C@H]1O[C@@H]2O[C@H](C(Cl)(Cl)Cl)O[C@@H]2[C@H]1O was read as APE1 inh -6.5%.
O=C1NC(=O)C(=C/C=C/c2coc3ccc(Br)cc3c2=O)C(=O)N1 was read as APE1 inh inconclusive, BLM helicase inh -13.9%, RECQ1 inh 35.5µM* and L3MBTL1 inh -27.3%.
Screening Cn1ncnc2c(=O)n(C)c(=O)nc1-2 returned WRN inhibitor -3.7%[11.6 µM], APE1 inh inconclusive, BLM helicase inh 1.12µM*, RECQ1 inh inconclusive, L3MBTL1 inh -19.2% and FEN1 inh 13.2%.
For NCC[C@H](NC(=O)[C@@H](N)CCCN=C(N)N[N+](=O)[O-])C(N)=O the results were APE1 inh 0.8%, BLM helicase inh 4.2% and RECQ1 inh 5.8%.
`COC(=O)C1=C(C(=O)OC)C2OC1c1cc3ccccc3cc12` gave WRN inhibitor 39.8µM* and FEN1 inh -29.6%.
O=C1NC(=O)C(=Cc2coc3ccccc3c2=O)C(=O)N1 was read as WRN inhibitor -1.5%, APE1 inh -1.1%, BLM helicase inh -3.6%, RECQ1 inh 10.2% and FEN1 inh -18.8%.
For CCC12CCN(CC3CC3)CC1Oc1c(C)cccc12 (stereo not given) the results were APE1 inh 7.5%.
COC(=O)C1=Nc2ccccc2/C1=C\c1c(O)n(-c2cc(OC)ccc2OC)c(=O)[nH]c1=O was read as WRN inhibitor 50.1µM*, APE1 inh inconclusive, BLM helicase inh -8.3%, RECQ1 inh inconclusive, L3MBTL1 inh 7.8% and FEN1 inh -16.3%.
`O=C1NC(=S)NC(=O)C1=Cc1ccc(OCc2ccccc2)cc1` gave WRN inhibitor 35.5µM* and FEN1 inh 5.5%.
Cc1cccc(N2C(=O)NC(=O)/C(=C\c3ccc4c(c3)CCCN4Cc3ccccc3)C2=O)c1 was read as WRN inhibitor 236.9%[57.1 µM], APE1 inh 10.9%, BLM helicase inh -24.0%, RECQ1 inh 31.6µM*, L3MBTL1 inh -8.6% and FEN1 inh -18.3%.
`CN1C(=O)C(=Cc2ccccc2Oc2ccc(Cl)c(F)c2)C(=O)N(C)C1=O` gave WRN inhibitor 50.1µM*, APE1 inh -3.3%, BLM helicase inh -6.4%, RECQ1 inh -6.9%, L3MBTL1 inh 11.4% and FEN1 inh -2.3%.
`c1ccc(OP(Oc2ccccc2)Oc2ccccc2)cc1` gave APE1 inh 2.0% and RECQ1 inh -3.1%.
Cc1ccc(S(=O)(=O)Oc2ccccc2C=C2C(=O)NC(=O)NC2=O)cc1 was read as WRN inhibitor 1.3%.
`N.N.N.N.N.N.N.N.N.N.N.N.N.N.O.O.[Cl-].[Cl-].[Cl-].[Cl-].[Cl-].[Cl-].[Ru].[Ru].[Ru]` gave APE1 inh 8.6% and RECQ1 inh 14.1µM*.
O=C1NC(=O)C(=Cc2ccccc2Oc2ccc(F)cc2)C(=O)N1 was read as WRN inhibitor 31.6µM*, APE1 inh -0.9%, BLM helicase inh -9.7%, RECQ1 inh -4.3% and FEN1 inh -0.5%.
Screening CC(C)c1cc2c(c(O)c1O)[C@@]1(C(=O)O)CCCC(C)(C)[C@@H]1CC2 returned APE1 inh 0.2%, BLM helicase inh -10.6% and RECQ1 inh -19.5%.
For Cc1ccccc1-n1c(O)c(/C=C2/C(c3ccccc3)=Nc3ccccc32)c(=O)[nH]c1=O the results were WRN inhibitor inconclusive, APE1 inh inconclusive, BLM helicase inh -6.1%, RECQ1 inh -9.3%, L3MBTL1 inh 23.7% and FEN1 inh -18.8%.

Source: PubChem
